Experimental findings from PubChem BioAssay are described below.

“And” between values parts separate entries of the source, which are not always exact repeats. Equal entries are not always repeated. The source made the active and inactive calls.

Assay [1] can be described thus: small molecules captured by biotinylated probe aFSTL3 – biochemical, small-molecule microarray, fluorescence 635/667, stem cell growth factor project, primary screen (AID 1064).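 Also: measures binding of the biotinylated anti-FSTL3 antibody to printed compounds.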 The note with it: higher = more signal.
The nature of assay [2]: binders from COS7 lysate, DM2A8 probe, primary screen, torsin A project, cell lysate, small-molecule microarray, fluorescence 635/667 (AID 1065). Conditions: higher = more signal, COS7 lysate expressing mutant human TOR1A.
Assay [3] in a line: small molecules captured by biotinylated probe aFGF2 – biochemical, small-molecule microarray, fluorescence 635/667, stem cell growth factor project, primary screen (AID 1067).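 Also: measures binding of biotinylated aFGF2 protein to printed compounds on slides; z-score merges feature fluorescence and signal-to-noise across triplicate slides.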 Conditions: higher = more signal.
Assay [4] can be described thus: small molecules captured by biotinylated probe aFGF10 – biochemical, small-molecule microarray, fluorescence 635/667, stem cell growth factor project, primary screen (AID 1071).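 Also: score merges 667 nm spot intensity and signal to noise from triplicate slides.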 Conditions: higher = more signal.
Assay [5] concerns the target Neurogenic locus notch homolog protein 2 (Homo sapiens) (UniProt Q04721). In words: small molecules binding Notch2 protein – biochemical, small-molecule microarray, 635 nm fluorescence, stem cell growth factors, primary screen (AID 1073). The note with it: higher = more signal.
The target in assay [6] is Pro-neuregulin-1, membrane-bound isoform (Homo sapiens) (UniProt Q02297). The assay is described as follows: small molecules binding neuregulin-1 protein – biochemical, small-molecule microarray, fluorescence 635/667, psychiatric disease protein project, primary screen (AID 1075).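 Also: score combines 667 nm spot fluorescence with signal to noise.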 Conditions: NRG1 binding, 635 nm fluorescence, higher = more signal.
In assay [7] the test system is Neuregulin-1 EGF-like domain. The assay is described as follows: small molecules binding NRG1 EGF domain – biochemical, small-molecule microarray, 635 nm fluorescence, primary screen (AID 1081).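 Also: binding of the protein to compounds printed on small-molecule microarray slides.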 The note with it: higher = more signal.
Assay [8] can be described thus: FRG1 expression reporter modulators in myotubes – cell-based, C2C12 myotubes, firefly/Renilla luciferase, luminescence, FRG1 inhibition for FSHD, primary screen (AID 1084). The note with it: FRG1 promoter luciferase, higher = more signal, called active from +8 up or from −8 down.
Assay [9] can be described thus: small molecules captured by biotinylated probe aFST – biochemical, small-molecule microarray, fluorescence 635/667, stem cell growth factor project, primary screen (AID 1086).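 Also: score merges 667 nm fluorescence with signal-to-noise of each printed compound spot.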 Conditions: higher = more signal.
Assay [10] is described as follows: binders of probe aHhip on microarray, primary screen, stem cell growth factor project, biochemical, small-molecule microarray, fluorescence 635/667 (AID 1087).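 Also: score merges spot fluorescence at 667nm with spot signal to noise ratio.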 Conditions: higher = more signal.
Assay [11] has as its system PRMT1 (protein arginine N-methyltransferase 1). In words: small molecules binding arginine methyltransferase PRMT1 – biochemical, small-molecule microarray, 635 nm fluorescence, primary screen (AID 1088).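 Also: binding of Prmt1 protein to compounds spotted on small-molecule microarray slides.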 The note with it: higher = more signal.
A short description of assay [12]: growth effects on S. cerevisiae YJM789 – YJM789 clinical isolate, OD600, 24 h, basal, primary screen (AID 1089).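 Also: growth of clinical yeast isolate S. cerevisiae YJM 789 seeded 1000 cells per well; test concentration not given here.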 The note with it: higher = more signal, called active from +8 up or from −8 down.
Assay [13] in a line: S. pombe growth modifiers, basal conditions – strain 972, OD600, 24 h, no modulator, primary screen (AID 1090).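 Also: basal condition with compound alone and no growth modifier present; test concentration not given here.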 Conditions: S. pombe 972 growth, higher = more signal, called active from +8 up or from −8 down.
Assay [14] is described as follows: budding yeast growth modifiers under rapamycin – strain BY4716, OD600, 96 h, primary screen (AID 1091). Also: test concentration not given here. Conditions: S. cerevisiae BY4716 + rapamycin, higher = more signal, called active from +8 up or from −8 down.
Assay [15] deals with Torsin-1A-interacting protein 2 (Homo sapiens) (UniProt Q8NFQ8). The assay is described as follows: small molecules binding lysate-expressed LULL1 – cell lysate, human LULL1 lysate, 635/667 nm fluorescence, primary screen (AID 1092).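 Also: probe is lysate of COS7 cells overexpressing human LULL1; score merges per-feature 667 nm fluorescence with signal-to-noise.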 Conditions: small-molecule microarray, hLULL1 lysate binding, 635 nm fluorescence; higher = more signal.
Assay [16] in a line: optical density change of DRC41 E. coli – strain DRC41, OD650, 24 h, E. coli filamentation project, primary screen (AID 1093).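 Also: MC1000 strain lacking acrAB efflux and sulA so SOS filamentation is blocked; test concentration not given here.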 Conditions: E. coli DRC41 growth, higher = more signal, called active from +8 up or from −8 down.
The nature of assay [17]: probe aLefty2 binding to arrayed compounds – biochemical, biotinylated probe, 635/667 nm fluorescence, primary screen (AID 1094).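 Also: score merges spot fluorescence near 667 nm with spot signal-to-noise ratio.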 Conditions: small-molecule microarray, higher = more signal.
The test system of assay [18] is Noggin (protein binding on small-molecule microarray). In words: small molecules binding Noggin protein – biochemical, 635/667 nm fluorescence, primary screen (AID 1095).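 Also: score merges 667 nm feature fluorescence with signal to noise over triplicate slides.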 Conditions: 635 nm fluorescence, higher = more signal.
Assay [19] concerns the target Neurogenic locus notch homolog protein 3 (Homo sapiens) (UniProt Q9UM47). The assay is described as follows: small molecules binding NOTCH3 protein – biochemical, 635/667 nm fluorescence, primary screen (AID 1096). The note with it: small-molecule microarray, 635 nm fluorescence, higher = more signal.
Assay [20] can be described thus: probe aEGFR binding to arrayed compounds – biochemical, biotinylated probe, 635/667 nm fluorescence, primary screen (AID 1097).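 Also: probe is a biotinylated anti-EGFR antibody binding compounds printed on slides; score combines fluorescence near 667 nm and signal to noise of each spot.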 The note with it: small-molecule microarray, higher = more signal.

Neurogenic locus notch homolog protein 3 (Homo sapiens), sequence (Q9UM47 whole entry, looked up): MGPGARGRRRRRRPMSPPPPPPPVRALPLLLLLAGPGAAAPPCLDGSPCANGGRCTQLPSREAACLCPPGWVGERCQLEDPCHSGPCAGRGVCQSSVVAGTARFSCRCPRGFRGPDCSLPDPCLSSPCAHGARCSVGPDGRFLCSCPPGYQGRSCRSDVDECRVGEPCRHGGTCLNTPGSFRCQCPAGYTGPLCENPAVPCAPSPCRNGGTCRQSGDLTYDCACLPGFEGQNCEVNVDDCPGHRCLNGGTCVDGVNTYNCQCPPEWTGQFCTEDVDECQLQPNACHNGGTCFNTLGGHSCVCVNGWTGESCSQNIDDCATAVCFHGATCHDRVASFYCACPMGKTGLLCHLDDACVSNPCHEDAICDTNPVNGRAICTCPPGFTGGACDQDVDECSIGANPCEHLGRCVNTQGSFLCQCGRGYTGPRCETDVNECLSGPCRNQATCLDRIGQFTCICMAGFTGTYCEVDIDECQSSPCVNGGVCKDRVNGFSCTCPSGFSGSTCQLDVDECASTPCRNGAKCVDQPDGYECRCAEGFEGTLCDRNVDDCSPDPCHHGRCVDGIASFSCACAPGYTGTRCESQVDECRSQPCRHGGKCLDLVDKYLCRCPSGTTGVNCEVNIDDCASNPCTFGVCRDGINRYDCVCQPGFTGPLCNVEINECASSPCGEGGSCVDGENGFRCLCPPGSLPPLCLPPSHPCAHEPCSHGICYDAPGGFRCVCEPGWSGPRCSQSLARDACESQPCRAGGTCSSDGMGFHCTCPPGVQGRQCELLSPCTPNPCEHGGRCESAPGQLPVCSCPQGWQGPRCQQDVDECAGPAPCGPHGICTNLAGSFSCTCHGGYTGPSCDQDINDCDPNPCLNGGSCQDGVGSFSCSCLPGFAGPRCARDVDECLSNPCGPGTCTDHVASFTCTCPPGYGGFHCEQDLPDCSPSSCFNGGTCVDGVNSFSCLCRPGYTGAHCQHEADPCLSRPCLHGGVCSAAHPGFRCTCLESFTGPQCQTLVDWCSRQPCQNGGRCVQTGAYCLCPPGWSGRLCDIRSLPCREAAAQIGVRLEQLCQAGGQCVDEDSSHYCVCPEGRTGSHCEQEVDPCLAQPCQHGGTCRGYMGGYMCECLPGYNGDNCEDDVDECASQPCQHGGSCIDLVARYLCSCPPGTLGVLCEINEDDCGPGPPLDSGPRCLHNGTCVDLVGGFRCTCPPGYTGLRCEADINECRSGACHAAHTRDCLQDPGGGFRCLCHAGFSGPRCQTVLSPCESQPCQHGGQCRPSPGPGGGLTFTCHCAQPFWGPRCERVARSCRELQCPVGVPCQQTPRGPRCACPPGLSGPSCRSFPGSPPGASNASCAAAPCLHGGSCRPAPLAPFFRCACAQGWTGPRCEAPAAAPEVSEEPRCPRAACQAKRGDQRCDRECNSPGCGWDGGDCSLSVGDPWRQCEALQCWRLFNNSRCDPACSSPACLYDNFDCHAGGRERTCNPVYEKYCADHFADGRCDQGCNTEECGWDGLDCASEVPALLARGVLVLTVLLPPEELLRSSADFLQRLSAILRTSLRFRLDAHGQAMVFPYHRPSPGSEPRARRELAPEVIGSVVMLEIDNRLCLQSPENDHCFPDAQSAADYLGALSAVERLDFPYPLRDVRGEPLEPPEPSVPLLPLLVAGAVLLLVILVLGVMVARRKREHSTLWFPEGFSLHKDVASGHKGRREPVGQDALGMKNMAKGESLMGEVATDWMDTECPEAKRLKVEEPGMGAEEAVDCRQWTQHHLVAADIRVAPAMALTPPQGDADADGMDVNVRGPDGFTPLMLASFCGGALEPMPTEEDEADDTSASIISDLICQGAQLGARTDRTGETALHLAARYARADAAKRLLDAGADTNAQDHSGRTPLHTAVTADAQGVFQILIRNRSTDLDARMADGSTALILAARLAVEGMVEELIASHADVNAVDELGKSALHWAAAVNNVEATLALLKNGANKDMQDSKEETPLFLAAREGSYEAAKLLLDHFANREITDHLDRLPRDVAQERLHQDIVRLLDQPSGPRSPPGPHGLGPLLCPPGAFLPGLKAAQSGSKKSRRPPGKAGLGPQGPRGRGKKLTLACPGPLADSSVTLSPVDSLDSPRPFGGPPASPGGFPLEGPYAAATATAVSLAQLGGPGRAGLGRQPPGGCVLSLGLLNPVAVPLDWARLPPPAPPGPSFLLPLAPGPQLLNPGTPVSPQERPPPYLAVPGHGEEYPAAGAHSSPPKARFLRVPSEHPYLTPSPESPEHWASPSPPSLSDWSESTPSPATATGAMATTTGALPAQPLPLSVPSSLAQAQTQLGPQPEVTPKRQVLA
Neurogenic locus notch homolog protein 2 (Homo sapiens), sequence (Q04721 whole entry, looked up, canonical isoform): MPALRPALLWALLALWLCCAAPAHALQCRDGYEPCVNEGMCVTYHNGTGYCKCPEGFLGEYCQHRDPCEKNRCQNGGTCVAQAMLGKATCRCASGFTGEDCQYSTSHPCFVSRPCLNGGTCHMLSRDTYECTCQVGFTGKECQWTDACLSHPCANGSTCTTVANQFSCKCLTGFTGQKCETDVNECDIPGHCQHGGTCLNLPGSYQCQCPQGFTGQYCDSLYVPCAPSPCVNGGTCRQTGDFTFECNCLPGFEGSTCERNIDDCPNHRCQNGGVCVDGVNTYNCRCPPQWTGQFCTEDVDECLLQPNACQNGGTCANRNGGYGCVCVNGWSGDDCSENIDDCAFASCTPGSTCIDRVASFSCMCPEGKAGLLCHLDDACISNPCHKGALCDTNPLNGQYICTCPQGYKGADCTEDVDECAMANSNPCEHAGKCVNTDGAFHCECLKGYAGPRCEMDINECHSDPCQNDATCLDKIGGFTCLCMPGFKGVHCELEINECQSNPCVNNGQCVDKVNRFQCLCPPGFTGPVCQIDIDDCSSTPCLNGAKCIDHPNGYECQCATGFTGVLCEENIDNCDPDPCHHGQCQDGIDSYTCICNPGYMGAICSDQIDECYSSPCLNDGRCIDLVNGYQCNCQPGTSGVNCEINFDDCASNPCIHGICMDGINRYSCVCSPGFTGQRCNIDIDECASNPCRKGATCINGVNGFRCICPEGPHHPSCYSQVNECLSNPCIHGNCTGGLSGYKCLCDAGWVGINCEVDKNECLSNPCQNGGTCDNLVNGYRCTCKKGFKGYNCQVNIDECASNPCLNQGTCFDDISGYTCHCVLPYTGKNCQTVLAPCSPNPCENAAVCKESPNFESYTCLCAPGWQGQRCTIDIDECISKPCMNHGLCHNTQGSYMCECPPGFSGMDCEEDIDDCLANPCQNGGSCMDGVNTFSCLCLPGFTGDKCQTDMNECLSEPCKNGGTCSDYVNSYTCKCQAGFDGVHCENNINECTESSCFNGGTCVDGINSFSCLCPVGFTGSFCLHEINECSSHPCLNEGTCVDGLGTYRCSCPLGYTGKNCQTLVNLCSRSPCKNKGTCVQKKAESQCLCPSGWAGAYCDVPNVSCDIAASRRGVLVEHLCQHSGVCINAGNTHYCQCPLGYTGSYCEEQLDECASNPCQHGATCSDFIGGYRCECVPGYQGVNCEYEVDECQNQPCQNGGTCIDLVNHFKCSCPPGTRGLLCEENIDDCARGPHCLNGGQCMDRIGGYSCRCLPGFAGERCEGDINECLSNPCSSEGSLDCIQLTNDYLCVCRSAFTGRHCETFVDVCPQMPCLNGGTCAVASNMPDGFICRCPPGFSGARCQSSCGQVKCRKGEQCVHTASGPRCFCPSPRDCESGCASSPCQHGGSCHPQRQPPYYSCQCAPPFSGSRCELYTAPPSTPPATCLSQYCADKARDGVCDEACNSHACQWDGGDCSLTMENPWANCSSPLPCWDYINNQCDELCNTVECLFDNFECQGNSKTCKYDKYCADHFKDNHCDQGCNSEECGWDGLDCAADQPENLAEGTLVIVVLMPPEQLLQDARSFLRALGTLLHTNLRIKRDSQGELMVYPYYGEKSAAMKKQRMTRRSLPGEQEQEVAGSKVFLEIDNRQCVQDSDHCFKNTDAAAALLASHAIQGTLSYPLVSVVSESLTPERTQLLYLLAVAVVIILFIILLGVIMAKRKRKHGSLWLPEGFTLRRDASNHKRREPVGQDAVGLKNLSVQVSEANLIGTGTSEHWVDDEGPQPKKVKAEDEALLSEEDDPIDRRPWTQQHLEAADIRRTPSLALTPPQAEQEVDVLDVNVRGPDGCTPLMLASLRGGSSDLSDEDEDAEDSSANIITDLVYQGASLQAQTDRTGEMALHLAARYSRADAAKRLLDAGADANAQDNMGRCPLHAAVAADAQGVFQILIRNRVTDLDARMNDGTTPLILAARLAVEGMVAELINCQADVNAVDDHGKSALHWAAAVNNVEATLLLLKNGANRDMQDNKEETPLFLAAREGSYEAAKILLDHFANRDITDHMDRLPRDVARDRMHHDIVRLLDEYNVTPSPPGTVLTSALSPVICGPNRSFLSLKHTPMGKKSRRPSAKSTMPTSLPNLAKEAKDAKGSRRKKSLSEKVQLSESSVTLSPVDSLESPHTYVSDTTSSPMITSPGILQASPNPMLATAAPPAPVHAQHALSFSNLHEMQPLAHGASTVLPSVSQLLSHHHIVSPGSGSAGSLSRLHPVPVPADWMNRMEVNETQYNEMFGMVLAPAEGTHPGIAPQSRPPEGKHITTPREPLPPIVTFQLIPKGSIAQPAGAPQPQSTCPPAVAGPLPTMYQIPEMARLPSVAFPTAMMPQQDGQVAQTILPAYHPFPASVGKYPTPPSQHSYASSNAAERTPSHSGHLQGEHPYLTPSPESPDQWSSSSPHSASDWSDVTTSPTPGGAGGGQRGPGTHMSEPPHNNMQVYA

`C=CCN(CCCC)C(=O)C1N(c2ccc(CCO)cc2)C(=O)C2C(C(=O)O)C3C=CC21O3` (stereo not given): the composite z-score in assay [1] was 0.508 and 1.27; in assay [2] it was -1.1 and -1.66; in assay [3] it was -0.156 and -0.061; in [4] it was -0.883 and 0.807; in assay [5] it was -1.32 and -0.91; in assay [6], -1.32 and -0.402. Also, the composite z-score is -0.493 and 0.201 in assay [7]; -0.951 and -1.03 in [9]; -0.48 and -0.137 in assay [10]; 0.0734 and -0.79 in assay [11]; -1.07 and 0.53 in assay [15]; 0.113 and 0.0553 in [17]. Also, the composite z-score in [18] is -2.44 and -3.58; in [19] it was -1.38 and -1.27; in assay [20] it was -0.226 and -0.317. The z-score in [8] is -0.267 (inactive) and 1.68 (inactive); in assay [12] it was -0.844 (inactive) and -0.115 (inactive); in [13] it was -0.261 (inactive) and -0.527 (inactive); in assay [14], -0.0659 (inactive) and 0.252 (inactive); in [16], 1.13 (inactive) and 2.05 (inactive).
With `C[N+](C)(C)CCCCNC(=O)[C@H]1C[C@H]2C(=O)N[C@@H](CCCC[N+](C)(C)C)C(=O)N2[C@H]1c1ccc(O)cc1`, the composite z-score is -0.589 and -0.197 in assay [1]; 2 and 1.03 in assay [2]; -0.051 and -0.216 in assay [3]; 0.889 and 0.379 in assay [4]; 0.443 and -0.234 in assay [5]; 0.289 and -0.641 in assay [6]. The composite z-score was 1.38 and 0.394 in assay [7]; -0.142 and 0.287 in assay [9]; 0.21 and -0.134 in assay [10]; 1.54 and 1.55 in assay [11]; -0.296 and -0.656 in assay [15]; -0.171 and -0.214 in assay [17]. Further, the composite z-score in [18] is 1.73 and 1.84; in assay [19], 0.97 and 0.969; in assay [20], 0.0338 and -0.127. The z-score was 0.717 (inactive) and 0.376 (inactive) in [8]; 0.877 (inactive) and -0.0113 (inactive) in assay [12]; 0.565 (inactive) and 0.352 (inactive) in assay [13]; -1.16 (inactive) and -1.35 (inactive) in [14]; -0.118 (inactive) and 0.0161 (inactive) in assay [16].
Regarding `C=CCN(C(=O)C1N(CCOCCO)C(=O)C2C(C(=O)O)C3C=CC21O3)C(C)(C)C` (stereo not given), the composite z-score in assay [1] was 0.977 and 0.412; in assay [2], -0.768 and -0.863; in assay [3] it was -0.25 and -0.262; in assay [4] it was -1.82 and -1.11; in assay [5], -2.44 and -1.36; in [6], -0.774 and -0.717. The composite z-score in assay [7] is -0.643 and -0.383; in assay [9] it was -1.09 and -1.91; in assay [10], -0.175 and 0.0156; in assay [11] it was -1.26 and -0.124; in assay [15], -1.29 and -1.44; in assay [17], -0.251 and -0.197. The composite z-score in [18] is -2.02 and -1.83; in assay [19], -1.49 and -0.757; in assay [20], -0.323 and -0.241. The z-score is 0.97 (inactive) and -0.383 (inactive) in assay [8]; -0.419 (inactive) and -0.683 (inactive) in assay [12]; -0.378 (inactive) and -0.505 (inactive) in assay [13]; -0.357 (inactive) and -0.658 (inactive) in assay [14]; 0.389 (inactive) and 0.267 (inactive) in [16].
As for `C=CCN(C(=O)C(c1cccs1)N(C(=O)/C=C\C(=O)O)C(C)(C)CO)C(C)(C)C` (stereo not given), the composite z-score is -0.0667 and 0.0338 in [1]; -0.543 and -0.24 in assay [2]; 0.0929 and -0.126 in assay [3]; -0.433 and -0.781 in assay [4]; -1.07 and -0.925 in assay [5]; 1.32 and 1.05 in [6]. The composite z-score was 1.27 and 1.24 in [7]; -0.114 and -0.867 in [9]; -0.0994 and -0.385 in assay [10]; -0.381 and 0.182 in assay [11]; 2.89 and 0.484 in assay [15]; -0.141 and -0.147 in [17]. Further, the composite z-score was -1.52 and -1.23 in assay [18]; -0.97 and -0.967 in assay [19]; -0.128 and -0.292 in [20]. The z-score in assay [8] was -1.03 (inactive) and -1.13 (inactive); in assay [12], -1.81 (inactive) and -2 (inactive); in [13] it was -1.45 (inactive) and -1.15 (inactive); in assay [14], -0.429 (inactive) and -0.373 (inactive); in [16] it was 2.02 (inactive) and 1.22 (inactive).
